The structures appear in SMILES notation. Activity calls are given as the source filed them. The calls were made as follows: active = hit-call score of the fitted dose curve at least 0.9, where 1 is the maximum; inactive = score below 0.9.

Chain of Nuclear respiratory factor 1 (Homo sapiens) (Q16656 whole entry, looked up): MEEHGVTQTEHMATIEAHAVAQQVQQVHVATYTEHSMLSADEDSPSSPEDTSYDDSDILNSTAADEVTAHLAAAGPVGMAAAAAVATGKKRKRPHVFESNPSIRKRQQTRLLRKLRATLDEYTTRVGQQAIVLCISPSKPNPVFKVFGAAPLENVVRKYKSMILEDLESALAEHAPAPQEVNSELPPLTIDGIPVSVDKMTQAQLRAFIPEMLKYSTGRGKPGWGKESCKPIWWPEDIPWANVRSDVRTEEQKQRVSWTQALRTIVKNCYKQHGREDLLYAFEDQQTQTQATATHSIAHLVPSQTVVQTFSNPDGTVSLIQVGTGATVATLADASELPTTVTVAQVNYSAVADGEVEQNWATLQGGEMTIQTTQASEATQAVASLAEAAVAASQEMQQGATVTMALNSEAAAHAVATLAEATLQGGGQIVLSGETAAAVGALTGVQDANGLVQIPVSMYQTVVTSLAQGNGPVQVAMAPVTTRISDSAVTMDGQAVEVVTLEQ

The assay addresses Nuclear respiratory factor 1 (Homo sapiens) (UniProt Q16656). Kind of assay: ATG_NRF1_CIS: Attagene CIS-FACTORIAL HepG2 Assay for human Nuclear Respiratory Factor 1 (NRF1) Orphan Gene (AID 2282987). Conditions: HepG2 NRF1 cis-element reporter, Attagene multiplex; actives raise or lower the signal. An outline of the steps: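 Multiplexed cis-reporter assay, HepG2 cells, 24 h treatment. Total RNA → oligo(dT) RT → PCR with reporter-specific primers → 6-FAM primer extension → HpaI cut → CE. Bidirectional fit vs DMSO.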
As to `Cc1cc(C)cc(C)c1`, the compound was called inactive.

Regarding `CC(C)N(C(=O)CCl)c1ccccc1`, the AC50 is 49.1 µM (active).

Consider `BrCC(Br)c1ccccc1` (centres undefined), for which the call was inactive.

In the case of `CCOC(=O)CCN(SN(C)C(=O)Oc1cccc2c1OC(C)(C)C2)C(C)C`, the outcome was inactive.

As to `CCCCOC(=O)COC(=O)c1ccccc1C(=O)OCCCC`, the result was inactive.

On to `Clc1cccc(Cl)c1Cl`, for which the compound was called inactive.

For the compound `CC(C)[N+](=O)[O-]`, the outcome was inactive.

As for `Cc1cc(SCc2sc(-c3ccc(C(F)(F)F)c(F)c3)nc2C)ccc1OCC(=O)O`, the call was inactive.

For the compound `O=C(CBr)c1ccc(O)cc1`, the result was inactive.

`CCOP(=S)(OCC)O/N=C(\C#N)c1ccccc1`: the result was inactive.

For the compound `CCN(CC)C(=O)C(Cl)=C(C)OP(=O)(OC)OC`, the result was inactive.

As for `O=C(O)CC(O)(CC(=O)O)C(=O)O`, the outcome was inactive.

`ClCc1ccccc1Cl`: the outcome was inactive.

As for `CCCCCCCCBr`, the outcome was inactive.

In the case of `N#Cc1ccccc1Cl`, the compound was called inactive.

In the case of `O=C1C=CC(=O)c2ccccc21`, the outcome was inactive.

For the compound `COc1nn(C(=O)NS(=O)(=O)c2ccccc2OC(F)(F)F)c(=O)n1C`, the result was inactive.

Regarding `N#Cc1ccc(Cl)cc1`, the compound was called inactive.

On to `NNCCO`, for which the compound was called inactive.

As to `O=[N+]([O-])c1ccc(Cl)c([N+](=O)[O-])c1`, the compound was called inactive.

Take `C=CC(Cl)CCl` (centres undefined): the result was inactive.

In the case of `O=C(O)COc1cc(Cl)c(Cl)cc1Cl`, the outcome was inactive.

For `C[C@H]1C(=O)O[C@@H]2CCN3CC=C(COC(=O)[C@](C)(O)[C@]1(C)O)[C@H]23`, the outcome was inactive.

For the compound `CN(C)[C@@H]1C(=O)C(C(N)=O)=C(O)[C@@]2(O)C(=O)C3=C(O)c4c(O)ccc(Cl)c4[C@@](C)(O)[C@H]3C[C@@H]12`, the result was inactive.

In the case of `CN(N=O)C(N)=O`, the outcome was inactive.

For the compound `OC[C@@H](O)[C@H]1O[C@@H]2O[C@H](C(Cl)(Cl)Cl)O[C@@H]2[C@H]1O`, the call was inactive.

On to `OCCCCO`, for which the compound was called inactive.

`CCCCCCCCCCCCCCC(Br)C(=O)O` (centres undefined): the AC50 is 168 µM (active).

Regarding `OC[P+](CO)(CO)CO`, the call was inactive.

Turning to `C=CCOC(N)=O`, the compound was called inactive.

Turning to `O=CCCl`, the AC50 was 25.5 µM (active).

`N#CS`: the call was inactive.

`CCOC(=O)CC(=O)CCl`: the outcome was inactive.

Regarding `CCC(C)(C#N)N=NC(C)(C#N)CC` (centres undefined), the compound was classed as inactive.

In the case of `CC(C)C(C)(N)C#N` (centres undefined), the compound was called inactive.

On to `CCC[CH2][Sn]([CH2]CCC)([CH2]CCC)[CH2]CCC`, for which the result was inactive.

Regarding `N#CCC#N`, the result was inactive.

For the compound `FC(F)OCC(F)(F)C(F)(F)F`, the compound was called inactive.

For `C[As+](C)(C)CC(=O)[O-]`, the compound was classed as inactive.

By AC50 is commonly meant the concentration at which the activity in the assay is half-maximal.

Values taken from PubChem BioAssay (EPA / NIEHS).
